Screens deposited in PubChem BioAssay by National Center for Advancing Translational Sciences (NCATS).
Only some compounds are listed: those with a hit (about 2.4% of all), similar ones and a draw of the others.
D2 ag-1: HTS Assay for Allosteric Agonists of the Human D2 Dopamine Receptor: Primary Screen for Agonists | D(2) dopamine receptor (Homo sapiens), P14416 | HEK293 T-REx D2 cells, calcium flux agonist mode | activation, % at 2 µM | 340,000 tested, 0.53% active;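 active = activation over 3 SD above normal in the single-dose calcium agonist read, cut at about 30% in these data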; also: 0% is about no effect
Target sequence (P14416 whole entry, looked up): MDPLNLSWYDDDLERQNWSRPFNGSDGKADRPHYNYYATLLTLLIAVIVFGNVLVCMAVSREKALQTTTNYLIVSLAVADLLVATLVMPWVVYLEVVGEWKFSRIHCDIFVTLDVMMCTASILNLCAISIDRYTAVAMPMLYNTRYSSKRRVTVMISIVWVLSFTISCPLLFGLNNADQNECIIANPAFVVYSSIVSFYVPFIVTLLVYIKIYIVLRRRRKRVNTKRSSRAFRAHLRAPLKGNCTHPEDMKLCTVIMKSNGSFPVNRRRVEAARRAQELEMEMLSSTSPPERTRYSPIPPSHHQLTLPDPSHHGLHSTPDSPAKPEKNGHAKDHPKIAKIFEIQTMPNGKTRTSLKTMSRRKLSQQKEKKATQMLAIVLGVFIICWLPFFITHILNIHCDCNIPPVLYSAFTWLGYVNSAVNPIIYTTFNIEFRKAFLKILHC
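Agonism scored from kinetic calcium signal (1 read/sec, 180 s) following compound pin transfer, after a 10 s baseline. Cells: HEK293 Trex line expressing inducible D2 receptor coupled to calcium, dye-loaded after overnight culture at 30 C.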
D2 PAM-1: HTS Assay for Positive Allosteric Modulators of the Human D2 Dopamine Receptor: Primary Screen for Potentiators; D(2) dopamine receptor (Homo sapiens), P14416; HEK293 T-REx D2, calcium flux, EC20 dopamine potentiation; potentiation, % at 10 µM; 340,000 tested, 0.34% active;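 active = potentiation over 3 SD above the plate norm, cut at about 30% in these data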; also: 0% is about no effect
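Using a no-wash calcium dye in inducible, force-coupled HEK293 Trex cells expressing D2, we tracked fluorescence each second for 180 s after compound, then for 180 s after EC20 dopamine to detect augmented signalling.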
D2 PAM-2: Beta-Arrestin HTS for Positive Allosteric Modulators of the Human D2 Dopamine Receptor: Potentiators. D(2) dopamine receptor (Homo sapiens), P14416. DiscoveRx D2 beta-arrestin cells, luminescence, 90 min; 100% = 57 uM dopamine signal. potentiation, % (concentration not given with the values). 360,000 tested, 0.23% active; in the data active = potentiation above about 50%; inconclusive = mostly about 30% to 49%
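D2 cells co-treated with compound plus 50 nM dopamine (EC20) for 90 min at 37 deg C to detect potentiation. Beta-arrestin recruitment was read as enzyme-fragment luminescence after 1 h at ambient temperature. Full response was set by 57 uM dopamine.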
D2 ag-2: Beta-Arrestin HTS for Positive Allosteric Modulators of the Human D2 Dopamine Receptor: Agonists; AID 624465, 2012; D(2) dopamine receptor (Homo sapiens), P14416; DiscoveRx PathHunter D2 beta-arrestin, luminescence, 90 min; 100% = 57 uM dopamine signal; activation, % (no concentration beside the values); 360,000 tested, 0.084% active; in the data active = activation above about 40%; inconclusive = between about 15% and that limit
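DiscoveRx PathHunter D2 beta-arrestin cells (2,100/well) attached overnight, then compound-stimulated 90 min at 37 C in HBSS/10 mM HEPES/0.1% Tween-20 buffer; beta-galactosidase complementation read by luminescence after 1 h at ambient temperature. Dopamine 57 uM final (EC100) as control.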
D2 antag: HTS Assay for Allosteric Antagonists of the Human D2 Dopamine Receptor: Primary Screen for Antagonists. D(2) dopamine receptor (Homo sapiens), P14416. inhibition, % at 10 µM. HEK293 TREx D2 cells, calcium flux, dopamine EC80. 340,000 tested, 2% active; in the data active = inhibition above about 30%; inactive = below that, where a call was filed; also: 0% is about no effect
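In this primary screen, negative modulation is detected by tracking calcium flux after an EC80 dopamine challenge in inducible HEK293 T-REx D2 cells preexposed to test compound for 180 s.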
An asterisk follows results filed as active; ? = inconclusive; · = not tested or not shown.

SMILES	D2 ag-1	D2 PAM-1	D2 PAM-2	D2 ag-2	D2 antag
COCCNC(=O)c1c[nH]c2ccc(S(=O)(=O)N3CCOCC3)cc2c1=O	1	-8	-4	-2	46*
O=C(Nc1ccc(Cl)c(C(F)(F)F)c1)c1nc2ccccc2nc1N1CCCCC1	0	-10	·	·	·
CC(=O)Nc1ccc(S(=O)(=O)N(C2=NCC(C)S2)c2ccccc2)cc1 (stereo not given)	0	-6	-43	1	51*
COc1ccc(-c2nc(CSCC(=O)NCCc3ccc(C)cc3)c(C)o2)cc1OC	0	11	·	·	·
Cc1cccc(-n2nc([N+](=O)[O-])c(=NCc3cccnc3)n2O)c1	0	-4	68*	?	-6
CC(C)CC(C(=O)Nc1ccc2c(c1)OCCO2)N1C(=O)c2ccccc2C1=O (stereo not given)	-2	-6	-7	7	57*
CCOC(=O)C(NC(=O)c1ccc(OC)cc1)(Nc1cc(C)on1)C(F)(F)F (stereo not given)	-1	-4	-6	0	9
CCCC(C)c1nnc(NC(=O)CCS(=O)(=O)Cc2ccccc2)s1 (stereo not given)	0	-9	-7	-8	-15
O=C(Nc1ccnn1C1CCN(C/C=C/c2ccccc2)CC1)c1cccc(F)c1	3	-7	-31	0	-4
COc1ccccc1NC(=O)Nc1cc(F)ccc1F	0	-5	-4	-2	32*
CCCCNCCOCCOc1ccc(Cl)cc1Br	0	-28	-26	-8	72*
COc1ccc(NS(=O)(=O)c2ccc(-c3cnc(C4CC4)o3)cc2)cc1Cl	-1	-1	·	·	·
CCCCN(CCCNC(=O)CN1N=C(c2ccccc2)CCC1=O)c1ccccc1	0	-13	·	·	·
CCCOc1ccc(NC(=O)CC2C(=O)N(c3ccc(C)cc3)C(=O)N2C(C)C)cc1 (stereo not given)	2	5	·	·	·
COC(=O)COc1cccc2c(=O)n(CC(=O)N3CCCc4ccccc43)ccc12	0	7	-5	-5	31*
O=C(N/N=C/c1ccc(N2CCOCC2)s1)c1ccccc1Cl	2	3	1	-4	7
CCOc1ccc(N(C(=O)c2snc(C(N)=O)c2N)C(C(=O)NC2CCCC2)C(C)C)cc1 (stereo not given)	-1	31*	-7	-3	-5
Cc1cccc(CC(=O)NCCc2csc(-c3ccc(C(F)(F)F)cc3)n2)c1	2	1	·	·	·
CC(NC(=O)C1CCN(C(=O)N2CCOc3ccc(Cl)cc32)CC1)c1ccccc1 (stereo not given)	1	-8	·	·	·
Cc1cc(NC(=O)c2ccccc2)ncc1NC(=O)c1cccs1	-1	1	-3	2	36*
Cc1n[nH]c(C)c1N1C(=O)c2cccc3c(N4CCCCCC4)ccc(c23)C1=O	84*	3	-8	1	20
COC(=O)CN(c1ccccc1F)S(=O)(=O)c1ccccc1	-4	-5	8	-3	-10
Cc1ccc(S(=O)(=O)Nc2ccc3c(c2)nc(CN2CCCC2)n3C)cc1	2	-12	-52	-3	72*
CCCn1c2ccccc2c2cnn(CC(=O)NCc3cc(OC)ccc3OC)c(=O)c21	0	2	·	·	·
COc1ccc2c(c1)C=C(CN1CCC(CO)(CCc3ccccc3)CC1)CO2	1	-24	-18	-1	31*
O=c1oc2c(CN3CCCCCC3)c(O)ccc2cc1-c1nc2ccccc2[nH]1	77*	-6	·	·	14
Cc1cccc(N2CCN(CCCNC(=O)c3ccc(NC(=O)C4=CSCCO4)cc3)CC2C)c1 (stereo not given)	16	-28	4	1	36*
COc1cccc2cc(C(C)OC(=O)Nc3ccc(C)cc3)oc12 (stereo not given)	1	-8	-21	3	32*
COc1ccc2nc(N=NC3=C(O)CC(C)(C)CC3=O)sc2c1	-1	-3	-6	-1	34*
Cc1nn2c(-c3cccc(NC(=O)c4ccc(Cl)cc4)c3)nnc2c2ccccc12	-1	5	·	·	·
